This note sets out measurements from PubChem BioAssay (NCATS).

Inconclusive results are not listed. The source made the active and inactive calls. Unless noted, the call rests on the fitted dose curve; in most records, active means well fitted curve in the direction sought with a large enough effect; inconclusive means small, poorly fitted or top-dose-only effect, or another doubt; inactive means no such curve, though single readings can be large; an effect the other way counts as inactive or inconclusive.

Test [1] deals with P93_24. The test is described as follows: qHTS profiling for inhibitors of Plasmodium falciparum proliferation (AID 504749). Further: nearly all actives have a fitted effect of over 60% in size. Further: potency means the concentration at half of the fitted maximal effect. The settings on record: P. falciparum in erythrocytes, SYBR Green DNA, 72 h; series mostly up to 28.7 µM. In a few lines:
(§1)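 Readout was DNA-dye fluorescence from lysed cultures, ex 485/em 535 nm. Parasitized red cells had grown 72 h with compound; data scaled between 0.29 uM artemisinin and DMSO wells and corrected using vehicle-only plates.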
A general note: In qHTS, concentration-response curves come from the screen itself.

Test [2] deals with PAD. The test is described as above. The settings on record: P. falciparum in erythrocytes, SYBR Green DNA, 72 h; series mostly up to 28.7 µM. The procedure, abridged:
as §1

The target of test [3] is Cytochrome P450 3A4 (Homo sapiens) (UniProt P08684). The experiment in a line: qHTS Assay for Inhibitors and Substrates of Cytochrome P450 3A4 (AID 884). Further: nearly all actives have a fitted effect of over 50% in size. In a few lines: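 20 nM human CYP3A4 with 25 uM Luciferin-PPXE (at KM) in 200 mM KPO4, preincubated 10 min with compound; NADPH regeneration started a 60 min RT reaction. Luciferin detected by luminescence, normalized to 57 uM ketoconazole as full inhibition.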

Test [4] is described as follows: Confirmation and Secondary Assay for Modulators of Hemoglobin Beta Chain Splicing at IVS2 654 locus (AID 910).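 Further: HeLa cells stably carrying EGFP split by mutant beta-globin IVS2-654 intron.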 The procedure, abridged:
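HeLa cells stably expressing EGFP interrupted by β-globin IVS2-654 intron, seeded overnight in Opti-MEM/2% FCS, then treated 2 days at 37 °C. Restored splicing read as total peak GFP intensity per well by laser scanning cytometry (488 nm excitation, 500–520 nm emission); 500 nM antisense PNA as control.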

The nature of test [5]: Confirmation and Secondary Assay for Modulators of Hemoglobin Beta Chain Splicing at IVS2 705 locus (AID 930).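 Further: HeLa cells stably expressing the EGFP-705 splicing reporter.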 In a few lines: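 HeLa cells stably carrying EGFP interrupted by mutant beta-globin IVS2-705 intron (CMV-driven) were seeded at 500 cells/well, treated next day with compound for 2 days at 37C; corrected splicing restores EGFP, read as total peak GFP intensity per well.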

In test [6] the test system is C2A. The test is described as follows: qHTS profiling for inhibitors of Plasmodium falciparum proliferation (AID 504749). Further: nearly all actives have a fitted effect of over 60% in size. Further: potency means the concentration at half of the fitted maximal effect. The settings on record: P. falciparum in erythrocytes, SYBR Green DNA, 72 h; series mostly up to 28.7 µM. In a few lines: as §1
Test [7] has as its system CP191. The test is described as above. To be noted: P. falciparum in erythrocytes, SYBR Green DNA, 72 h; series mostly up to 28.7 µM. In a few lines:
as §1

Test [8] deals with ATS95. Described as above. The settings on record: P. falciparum in erythrocytes, SYBR Green DNA, 72 h; series mostly up to 28.7 µM. In a few lines:
as §1

Test [9] has as its system P94_40. The description is as above. The settings on record: P. falciparum in erythrocytes, SYBR Green DNA, 72 h; series mostly up to 28.7 µM. The procedure, abridged:
as §1

Test [10] has as its system PC26. The test is described as above. To be noted: P. falciparum in erythrocytes, SYBR Green DNA, 72 h; series mostly up to 28.7 µM. The procedure, abridged:
as §1

In test [11] the test system is TAB113. The description is as above. To be noted: P. falciparum in erythrocytes, SYBR Green DNA, 72 h; series mostly up to 28.7 µM. In a few lines:
as §1

For test [12], the system named is CP247. The description is as above. The settings on record: P. falciparum in erythrocytes, SYBR Green DNA, 72 h; series mostly up to 28.7 µM. In a few lines: as §1
Test [13] relates to CP250. Described as above. To be noted: P. falciparum in erythrocytes, SYBR Green DNA, 72 h; series mostly up to 28.7 µM. In a few lines:
as §1

Test [14] has as its system DFO2036. Described as above. The settings on record: P. falciparum in erythrocytes, SYBR Green DNA, 72 h; series mostly up to 28.7 µM. In a few lines: as §1
Test [15] concerns the target Mitogen-activated protein kinase 10 (Mus musculus) (UniProt Q61831). The test is described as follows: JNK3 AlphaScreen Assay (AID 530; active means well fitted curve in either direction with a large enough effect, not every such curve was filed as active;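 further: kinase came from lysate of stimulated human HepG2 cells; signal reports phosphorylation of biotinylated GST-cJun 1-79 at Ser73 with 10 µM ATP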). The procedure, abridged: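 qHTS format: compounds tested as titrations against IL-1beta/TNF-alpha-activated HepG2 lysate JNK3 with biotin-GST-cJun substrate and 10 uM ATP at room temperature. Loss of anti-phospho-cJun AlphaScreen signal indicates inhibition.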
(In Alpha technology, singlet oxygen from a donor bead excites a nearby acceptor bead.)

Test [16] addresses DNA dC->dU-editing enzyme APOBEC-3G (Homo sapiens) (UniProt Q9HC16). The test is described as follows: qHTS for inhibitors of Vif-A3G interactions: Validation (AID 588379). The procedure, abridged: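 HeLa cells stably expressing Vif and A3G-eYFP, 700 cells/well, incubated overnight at 37 deg C, then exposed to compound overnight at 37 deg C. Inhibition of Vif-mediated degradation read as increased yellow fluorescence (Ex 488/Em 500-530) by laser-scanning cytometry.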

Sequence of Cytochrome P450 3A4 (Homo sapiens) (P08684 whole entry, looked up): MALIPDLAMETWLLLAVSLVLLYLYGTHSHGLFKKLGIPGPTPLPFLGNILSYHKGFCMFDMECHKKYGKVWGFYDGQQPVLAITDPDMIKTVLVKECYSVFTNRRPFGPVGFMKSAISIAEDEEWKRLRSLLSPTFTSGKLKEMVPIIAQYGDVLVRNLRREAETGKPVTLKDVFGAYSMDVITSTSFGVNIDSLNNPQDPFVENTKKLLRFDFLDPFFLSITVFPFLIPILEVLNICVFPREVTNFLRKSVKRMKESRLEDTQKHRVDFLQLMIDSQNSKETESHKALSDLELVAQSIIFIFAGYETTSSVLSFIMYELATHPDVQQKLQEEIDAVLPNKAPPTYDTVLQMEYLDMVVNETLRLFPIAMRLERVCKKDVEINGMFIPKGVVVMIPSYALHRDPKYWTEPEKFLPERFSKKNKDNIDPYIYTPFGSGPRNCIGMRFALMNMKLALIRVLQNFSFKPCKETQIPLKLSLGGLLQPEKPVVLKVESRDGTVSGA
Sequence of DNA dC->dU-editing enzyme APOBEC-3G (Homo sapiens) (Q9HC16 whole entry, looked up): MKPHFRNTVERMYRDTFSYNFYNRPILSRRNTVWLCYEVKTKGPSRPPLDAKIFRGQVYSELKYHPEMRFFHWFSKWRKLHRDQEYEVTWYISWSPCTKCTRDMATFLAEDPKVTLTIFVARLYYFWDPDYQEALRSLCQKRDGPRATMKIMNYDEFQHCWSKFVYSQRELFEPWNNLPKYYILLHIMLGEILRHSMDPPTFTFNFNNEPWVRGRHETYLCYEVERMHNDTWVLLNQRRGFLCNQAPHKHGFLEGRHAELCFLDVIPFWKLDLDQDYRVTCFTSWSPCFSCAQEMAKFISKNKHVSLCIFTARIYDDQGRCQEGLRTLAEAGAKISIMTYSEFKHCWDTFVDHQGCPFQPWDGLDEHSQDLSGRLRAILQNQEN

Regarding `COC(=O)C1[C@@H](OC)C(OC(=O)COc2ccc(OC)cc2)C[C@@H]2CN3CCc4c([nH]c5cc(OC)ccc45)[C@H]3C[C@H]12` (stereo partly specified), the Potency in test [1] was 10 µM (active); in [2], 11.2 µM (active).
With `CCC1OC(=O)C[C@H](O)C(C)[C@@H](O[C@@H]2OC(C)C(O)C(N(C)C)C2O)C(CCN2CC(C)CC(C)C2)CC(C)C(=O)/C=C/C(C)=C\[C@@H]1COC1OC(C)C(O)C(OC)C1OC` (stereo partly specified), the Potency entry in test [3], in [4] and in [5] was “inactive” in each case. Further, the figures for the Potency in test [6] and in test [7] were 10 µM (active) and 6.31 µM (active), respectively.
Regarding `O=C1Oc2ccccc2C(=O)C1C(CC(O)c1ccc(-c2ccc(Br)cc2)cc1)c1ccccc1` (stereo unspecified), the Potency result in test [8], in [7], in test [9], in test [10] and in [11] was “inactive” each time.
Consider `Cc1cncc(C(=O)O)[n+]1[O-]`, for which the Potency result in test [8], in [9], in [2], in [10] and in [11] was “inactive” each time.
For the compound `CCC(C)C(N)C(=O)O` (stereo unspecified), the Potency entry in [8], in test [6], in [7], in test [12], in [13] and in test [14] was “inactive” in each case. Also, the Potency entry in test [1], in [9], in [2], in [10] and in [11] was “inactive” throughout.
Regarding `CNC1CCc2cc(OC)c(OC)c(OC)c2-c2ccc(OC)c(=O)cc21` (stereo unspecified), the Potency result in test [8], in test [6], in test [7], in [13], in [14] and in test [9] was “inactive” in each case. Further, the Potency entry in test [2], in [10] and in [11] was “inactive” each time.
Consider `CCN(CC)CCOCCOC(=O)C(CC)(CC)c1ccccc1` (tested in a mixture with another compound), for which the Potency entry in test [8], in [12] and in test [2] was “inactive” in each case. For the same compound, the Potency in test [7] was 10 µM (active).
With `C=C1CC[C@H](O)C/C1=C/C=C1\CCC[C@]2(C)[C@@H]([C@H](C)CC[C@@H](O)C(C)(C)O)CC[C@@H]12`, the Potency in test [10] is 15.1 µM (active).
As to `C[C@]12CCC(=O)C=C1[C@@H]1C[C@H]1[C@H]1[C@@H]3[C@@H]4C[C@H]4[C@@]4(CCC(=O)O4)[C@@]3(C)CC[C@@H]12`, the Potency entry in test [8], in test [6], in test [7], in test [12], in test [13] and in test [14] was “inactive” each time. Besides, the Potency result in test [1], in test [9], in [10] and in test [11] was “inactive” in each case.
With `C[C@H](CN1c2ccccc2Sc2cccnc21)N(C)C`, the Potency in test [8] was 11.2 µM (active); in test [12] it was 3.98 µM (active); in test [14] it was 11.2 µM (active); in test [1] it was 8.91 µM (active); in test [11], 12.6 µM (active).
On to `CCC1OC(=O)C[C@@H](O)[C@H](C)[C@@H](OC2OC(C)CC(N(C)C)C2O)[C@@H](CC=O)C[C@@H](C)C(=O)/C=C/[C@]2(C)OC2C1C` (stereo partly specified), for which, in test [1], the Potency was 1.12 µM (active).
In the case of `C=C1CC[C@H](O)C/C1=C/C=C1\CCC[C@]2(C)[C@@H]([C@H](C)CCCC(C)(C)O)CC[C@@H]12`, in [12], the Potency was 8.91 µM (active).
As to `Cc1cc(O)c2c(c1)OC1(C)CCC3C(C)(C)CCCC34COC2C14` (stereo unspecified), the Potency entry in [6] was “inactive”. Also, the Potency in test [11] is 8.91 µM (active).
`Cc1cnc(NC(=O)C2C(=O)c3ccccc3S(=O)(=O)N2C)s1` (stereo unspecified): the Potency result in test [8], in test [6], in test [7], in test [12], in test [13] and in [14] was “inactive” throughout. For the same compound, the Potency entry in test [1], in [9], in [2], in [10] and in [11] was “inactive” throughout.
With `CCCCC(=O)OC1CCC2C3CCc4cc(O)ccc4C3CC[C@]12C` (stereo partly specified), the Potency entry in [4], in test [5], in [6], in test [13] and in test [10] was “inactive” throughout.
As to `Oc1cc2cc(CCN3CCN(c4nsc5ccccc45)CC3)c(Cl)cc2[nH]1`, the Potency result in [8], in test [6], in [9] and in [11] was “inactive” in each case. Moreover, the Potency in test [12] was 10 µM (active).
With `C=C1N[C@]2(C(=O)COC(C)=O)[C@@H](C[C@H]3[C@@H]4CCC5=CC(=O)C=C[C@]5(C)[C@H]4[C@@H](O)C[C@@]32C)O1`, the Potency result in test [12] and in test [2] was “inactive” throughout.
With `C[C@@H]1CC2[C@@H]3C[C@H](F)C4=CC(=O)C(Cl)=C[C@]4(C)[C@@]3(F)[C@H](O)C[C@]2(C)[C@@]1(O)C(=O)CO` (stereo partly specified), the Potency entry in [13] and in [14] was “inactive” in each case.
With `CC1=C[C@@H](O)CC(C)(C)[C@@H]1/C=C/C(C)=C/C=C/C(C)=C/C=C/C=C(C)/C=C/C=C(C)/C=C/C1=C(C)C[C@H](O)CC1(C)C`, the Potency result in test [7], in [13] and in test [14] was “inactive” each time.
For `C=C1CC2C3C=C(C)C4=CC(=O)CCC4(C)C3CCC2(C)[C@@]1(OC(C)=O)C(C)=O` (stereo partly specified), the Potency result in test [6], in test [12], in [13] and in test [14] was “inactive” in each case.
For `CCOc1ccccc1O[C@@H](c1ccccc1)[C@@H]1CNCCO1`, the Potency result in test [15], in test [13] and in [14] was “inactive” throughout. Also, the compound was classed as inactive in [16]. For the same compound, the Potency in [1] was 10 µM (active).
For the compound `CN(C)CC[C@@](O)(c1ccccc1)c1ccccc1Cl`, the Potency in test [8] was 11.2 µM (active); in test [14] it was 8.91 µM (active); in test [1], 5.62 µM (active); in test [9], 6.31 µM (active); in test [2], 11.2 µM (active); in [10], 7.57 µM (active). Further, the Potency in test [11] was 11.2 µM (active).
On to `O=C(O)C[CH2][Ge](=[O])[O][Ge](=[O])[CH2]CC(=O)O`, for which the Potency entry in test [8], in [6], in test [7], in test [12], in test [13] and in test [14] was “inactive” in each case. The Potency result in test [1], in test [9], in test [2], in test [10] and in test [11] was “inactive” each time.
